Reference: PubChem BioAssay (NCI)
About 79,000 compounds went through this panel and 15% of them were active in at least one assay; those are over-represented in the sample as a whole. A number with no mark means an inactive call. Rule as the data show it: active = growth inhibition above about 70%; inactive = the rest.

test: NCI Yeast Anticancer Drug Screen. Data for the mlh1 rad18 strain (AID 175); details: S. cerevisiae mlh1 rad18 strain growth inhibition; at 50.0 µM; active compounds read high
Method in brief: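 Growth inhibition of the yeast strain was measured after compound exposure and expressed relative to vehicle-treated controls. The strain carries defined defects in DNA damage repair.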

Compound	growth inhibition [%]
COC(=O)/C=C/C(=N/N(C)c1ccccc1)c1ccccc1	-5.15
CC(C)(C)OC(=O)NC(CCCCNC(=O)OCc1ccccc1)C(=O)NCCNc1ccc(NCCNC(=O)C(CCCCNC(=O)OCc2ccccc2)NC(=O)OC(C)(C)C)c2c1C(=O)c1ccccc1C2=O (centres undefined)	-52.8
COc1ccc(N2C=Nn3c(nc4sc5c(c4c3=O)CCCC5)C2)cc1	-24.4
Cc1sc2nc3n(c(=O)c2c1C)N=CN(c1ccc(F)cc1)C3	-32.6
N#CC(N)(C(=O)C(=O)NCCCNC(=O)C(=O)C(N)(C#N)c1ccc(Cl)cc1)c1ccc(Cl)cc1 (centres undefined)	-28.7
CCOC(=O)C(=O)Nc1ccc2cc(OC)ccc2c1C#N	-17.8
CC(COc1ccc(Cl)cc1)OS(=O)(=O)CCCl (centres undefined)	-4.65
N#Cc1c(NC(=S)NC(=O)c2ccccc2)nc2c(c1-c1ccccc1)CCCC2	21.6
C=CCCC1CC(OCC)OC(CCC=C)O1 (centres undefined)	13.8
CC1(C)CC(C)(OC(=O)c2ccccc2)N=N1 (centres undefined)	11.1
CCCOC(=O)CCCC1=NC2=CC=CC3=NC(C)=NC(=N1)N23	-7.45
c1ccc(N=C2CCCCCC2)cc1	-6.7
c1ccc2c(c1)OP1(=NP3(=NP4(=NP5(=N1)Oc1ccccc1-c1ccccc1O5)Oc1ccccc1-c1ccccc1O4)Oc1ccccc1-c1ccccc1O3)Oc1ccccc1-2	17.2
O=C(O)CCC(=O)c1ccc2c3c(cccc13)CC2	36
